# In ChEMBL document CHEMBL2218924, “A broad activity screen in support of a chemogenomic map for kinase signalling research and drug discovery” (Biochem J, 2013):
# Key:
# [1] = molecular target: T1, Ephrin type-A receptor 3 (Homo sapiens) (UniProt P29320); settings: at 10 µM
# T1 sequence (whole entry): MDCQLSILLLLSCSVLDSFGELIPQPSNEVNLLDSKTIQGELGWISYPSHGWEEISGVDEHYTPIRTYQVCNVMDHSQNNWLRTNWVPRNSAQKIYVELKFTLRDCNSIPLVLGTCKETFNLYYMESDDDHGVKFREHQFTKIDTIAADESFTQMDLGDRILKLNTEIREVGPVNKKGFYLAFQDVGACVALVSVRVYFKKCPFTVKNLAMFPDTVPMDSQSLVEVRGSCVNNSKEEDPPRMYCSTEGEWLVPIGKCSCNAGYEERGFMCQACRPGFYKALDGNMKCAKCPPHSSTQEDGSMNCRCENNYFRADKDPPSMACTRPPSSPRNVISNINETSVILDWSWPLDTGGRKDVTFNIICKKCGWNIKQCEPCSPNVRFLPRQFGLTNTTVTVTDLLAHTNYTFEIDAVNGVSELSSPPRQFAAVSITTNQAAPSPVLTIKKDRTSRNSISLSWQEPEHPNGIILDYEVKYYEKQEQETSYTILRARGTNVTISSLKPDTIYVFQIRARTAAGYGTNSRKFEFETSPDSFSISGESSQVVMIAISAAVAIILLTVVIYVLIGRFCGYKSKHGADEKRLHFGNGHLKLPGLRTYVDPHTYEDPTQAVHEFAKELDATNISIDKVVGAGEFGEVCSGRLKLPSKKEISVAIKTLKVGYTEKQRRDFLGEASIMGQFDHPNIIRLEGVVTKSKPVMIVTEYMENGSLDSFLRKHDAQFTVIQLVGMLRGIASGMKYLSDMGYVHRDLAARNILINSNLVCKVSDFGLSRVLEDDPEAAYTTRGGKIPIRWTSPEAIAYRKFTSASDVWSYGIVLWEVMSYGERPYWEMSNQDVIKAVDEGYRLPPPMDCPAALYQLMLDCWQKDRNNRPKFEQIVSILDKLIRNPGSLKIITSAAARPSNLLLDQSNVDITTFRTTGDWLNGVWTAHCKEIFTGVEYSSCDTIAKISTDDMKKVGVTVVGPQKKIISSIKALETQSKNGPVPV
# [2] = molecular target: Ephrin type-A receptor 5 (Homo sapiens) (UniProt P54756); settings: at 10 µM
# Chain of Ephrin type-A receptor 5 (Homo sapiens) (P54756 whole entry): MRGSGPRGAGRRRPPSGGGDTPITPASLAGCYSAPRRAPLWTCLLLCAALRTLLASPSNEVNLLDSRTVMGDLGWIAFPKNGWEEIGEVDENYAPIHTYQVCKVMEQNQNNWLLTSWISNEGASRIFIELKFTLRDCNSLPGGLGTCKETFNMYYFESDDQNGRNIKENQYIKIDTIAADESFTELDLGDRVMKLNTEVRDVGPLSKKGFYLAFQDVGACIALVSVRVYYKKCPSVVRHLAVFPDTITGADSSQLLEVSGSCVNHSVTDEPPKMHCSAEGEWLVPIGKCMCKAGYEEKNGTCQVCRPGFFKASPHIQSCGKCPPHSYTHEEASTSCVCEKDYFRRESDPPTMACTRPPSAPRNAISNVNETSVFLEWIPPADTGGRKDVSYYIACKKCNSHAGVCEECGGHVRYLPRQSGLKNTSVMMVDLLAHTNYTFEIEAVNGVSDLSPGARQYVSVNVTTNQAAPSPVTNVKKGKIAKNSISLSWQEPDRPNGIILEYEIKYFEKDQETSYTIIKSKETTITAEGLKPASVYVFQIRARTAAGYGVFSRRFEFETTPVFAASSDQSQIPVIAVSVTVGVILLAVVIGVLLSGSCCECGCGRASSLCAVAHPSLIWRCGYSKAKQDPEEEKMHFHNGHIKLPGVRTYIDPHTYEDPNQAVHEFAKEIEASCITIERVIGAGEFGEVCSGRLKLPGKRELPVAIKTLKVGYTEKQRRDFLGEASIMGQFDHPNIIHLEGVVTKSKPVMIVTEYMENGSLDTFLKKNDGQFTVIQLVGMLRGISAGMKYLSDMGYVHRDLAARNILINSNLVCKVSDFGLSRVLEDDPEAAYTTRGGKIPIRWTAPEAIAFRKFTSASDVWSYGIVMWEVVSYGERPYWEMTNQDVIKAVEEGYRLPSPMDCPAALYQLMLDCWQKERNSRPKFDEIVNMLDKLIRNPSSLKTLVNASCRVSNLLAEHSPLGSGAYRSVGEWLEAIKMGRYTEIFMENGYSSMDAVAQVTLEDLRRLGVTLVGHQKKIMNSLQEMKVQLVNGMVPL
# [3] = molecular target: Ephrin type-A receptor 7 (Homo sapiens) (UniProt Q15375); settings: at 1 µM
# Chain of Ephrin type-A receptor 7 (Homo sapiens) (Q15375 28-998 limits assumed): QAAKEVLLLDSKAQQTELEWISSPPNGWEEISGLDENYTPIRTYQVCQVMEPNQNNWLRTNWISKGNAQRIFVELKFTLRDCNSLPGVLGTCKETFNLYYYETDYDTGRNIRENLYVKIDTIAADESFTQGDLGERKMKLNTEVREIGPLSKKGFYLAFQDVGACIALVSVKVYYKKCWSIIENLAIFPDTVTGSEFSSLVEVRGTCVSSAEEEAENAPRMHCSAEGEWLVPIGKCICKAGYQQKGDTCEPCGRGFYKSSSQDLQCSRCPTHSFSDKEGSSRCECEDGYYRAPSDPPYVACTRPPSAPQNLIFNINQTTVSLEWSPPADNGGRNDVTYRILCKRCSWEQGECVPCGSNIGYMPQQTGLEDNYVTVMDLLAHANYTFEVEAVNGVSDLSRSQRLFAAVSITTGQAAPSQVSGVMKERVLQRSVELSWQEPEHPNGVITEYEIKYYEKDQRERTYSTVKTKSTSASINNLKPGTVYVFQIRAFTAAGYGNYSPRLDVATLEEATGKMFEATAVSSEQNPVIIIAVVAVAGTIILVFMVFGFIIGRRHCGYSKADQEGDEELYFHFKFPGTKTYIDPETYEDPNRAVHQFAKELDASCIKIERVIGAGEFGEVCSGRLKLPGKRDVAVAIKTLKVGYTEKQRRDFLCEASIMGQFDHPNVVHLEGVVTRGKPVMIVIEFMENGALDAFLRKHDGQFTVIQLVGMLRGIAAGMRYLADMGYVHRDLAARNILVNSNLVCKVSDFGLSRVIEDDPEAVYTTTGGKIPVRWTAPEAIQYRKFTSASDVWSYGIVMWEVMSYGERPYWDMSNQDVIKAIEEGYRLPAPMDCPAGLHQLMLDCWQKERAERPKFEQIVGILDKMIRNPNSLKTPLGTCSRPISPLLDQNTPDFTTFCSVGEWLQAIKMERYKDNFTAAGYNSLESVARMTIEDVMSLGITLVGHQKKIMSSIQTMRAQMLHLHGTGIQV
# [4] = molecular target: Ephrin type-A receptor 7 (Homo sapiens) (UniProt Q15375); settings: at 10 µM
# [5] = molecular target: T2, Ephrin type-A receptor 8 (Homo sapiens) (UniProt P29322); settings: at 10 µM
# T2 sequence (whole entry): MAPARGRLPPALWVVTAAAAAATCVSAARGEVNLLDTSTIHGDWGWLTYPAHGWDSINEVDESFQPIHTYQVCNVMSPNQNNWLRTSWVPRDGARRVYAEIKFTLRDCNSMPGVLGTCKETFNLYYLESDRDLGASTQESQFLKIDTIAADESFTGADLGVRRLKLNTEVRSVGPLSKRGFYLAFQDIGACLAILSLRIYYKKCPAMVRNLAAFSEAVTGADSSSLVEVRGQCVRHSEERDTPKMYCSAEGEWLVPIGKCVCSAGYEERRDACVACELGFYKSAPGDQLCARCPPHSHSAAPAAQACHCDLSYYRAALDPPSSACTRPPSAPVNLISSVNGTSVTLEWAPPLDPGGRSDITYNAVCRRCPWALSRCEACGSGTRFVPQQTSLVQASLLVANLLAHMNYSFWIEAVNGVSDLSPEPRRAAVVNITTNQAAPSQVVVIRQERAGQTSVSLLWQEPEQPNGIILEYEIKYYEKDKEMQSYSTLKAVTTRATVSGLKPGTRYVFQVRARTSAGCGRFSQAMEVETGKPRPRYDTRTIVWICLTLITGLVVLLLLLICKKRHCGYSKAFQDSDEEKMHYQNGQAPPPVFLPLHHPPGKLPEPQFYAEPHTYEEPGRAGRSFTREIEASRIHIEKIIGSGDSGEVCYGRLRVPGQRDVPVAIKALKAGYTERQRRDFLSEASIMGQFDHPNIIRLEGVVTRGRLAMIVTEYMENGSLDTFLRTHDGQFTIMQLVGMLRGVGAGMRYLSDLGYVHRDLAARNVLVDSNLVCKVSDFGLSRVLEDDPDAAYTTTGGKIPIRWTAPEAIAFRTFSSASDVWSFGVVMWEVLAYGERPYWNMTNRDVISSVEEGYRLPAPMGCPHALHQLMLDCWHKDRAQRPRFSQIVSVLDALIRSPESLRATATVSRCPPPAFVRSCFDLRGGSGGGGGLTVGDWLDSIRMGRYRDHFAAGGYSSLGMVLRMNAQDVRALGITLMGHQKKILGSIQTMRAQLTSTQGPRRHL
# [6] = molecular target: T3, Ephrin type-B receptor 4 (Homo sapiens) (UniProt P54760); settings: at 1 µM
# T3 sequence (whole entry): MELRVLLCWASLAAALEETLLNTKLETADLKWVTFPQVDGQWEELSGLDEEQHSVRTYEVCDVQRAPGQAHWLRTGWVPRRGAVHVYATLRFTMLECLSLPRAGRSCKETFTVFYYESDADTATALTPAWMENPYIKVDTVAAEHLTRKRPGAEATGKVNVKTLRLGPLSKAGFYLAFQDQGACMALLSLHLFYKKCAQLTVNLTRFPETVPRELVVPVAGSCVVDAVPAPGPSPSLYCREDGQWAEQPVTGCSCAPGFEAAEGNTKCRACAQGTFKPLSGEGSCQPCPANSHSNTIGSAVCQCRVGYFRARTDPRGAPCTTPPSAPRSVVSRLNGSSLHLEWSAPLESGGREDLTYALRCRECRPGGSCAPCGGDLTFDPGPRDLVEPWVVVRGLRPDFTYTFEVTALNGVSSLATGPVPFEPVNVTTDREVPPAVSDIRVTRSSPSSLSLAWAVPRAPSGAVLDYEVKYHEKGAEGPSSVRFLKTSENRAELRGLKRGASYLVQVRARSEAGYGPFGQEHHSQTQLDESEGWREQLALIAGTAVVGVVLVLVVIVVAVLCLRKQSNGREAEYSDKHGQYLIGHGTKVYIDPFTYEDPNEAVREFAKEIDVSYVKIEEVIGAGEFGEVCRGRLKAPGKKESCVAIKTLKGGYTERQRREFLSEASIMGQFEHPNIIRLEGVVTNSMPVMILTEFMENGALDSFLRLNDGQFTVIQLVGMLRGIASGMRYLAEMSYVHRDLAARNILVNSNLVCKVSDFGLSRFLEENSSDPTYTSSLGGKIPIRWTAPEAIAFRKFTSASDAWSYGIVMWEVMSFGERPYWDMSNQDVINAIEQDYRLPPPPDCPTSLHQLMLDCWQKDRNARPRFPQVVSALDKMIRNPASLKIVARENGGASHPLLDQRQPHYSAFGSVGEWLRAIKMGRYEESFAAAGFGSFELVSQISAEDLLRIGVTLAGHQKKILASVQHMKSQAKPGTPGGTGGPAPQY
# [7] = molecular target: T3, Ephrin type-B receptor 4 (Homo sapiens); settings: at 10 µM
# [8] = molecular target: Receptor tyrosine-protein kinase erbB-4 (Homo sapiens) (UniProt Q15303); settings: at 10 µM
# Chain of Receptor tyrosine-protein kinase erbB-4 (Homo sapiens) (Q15303 whole entry): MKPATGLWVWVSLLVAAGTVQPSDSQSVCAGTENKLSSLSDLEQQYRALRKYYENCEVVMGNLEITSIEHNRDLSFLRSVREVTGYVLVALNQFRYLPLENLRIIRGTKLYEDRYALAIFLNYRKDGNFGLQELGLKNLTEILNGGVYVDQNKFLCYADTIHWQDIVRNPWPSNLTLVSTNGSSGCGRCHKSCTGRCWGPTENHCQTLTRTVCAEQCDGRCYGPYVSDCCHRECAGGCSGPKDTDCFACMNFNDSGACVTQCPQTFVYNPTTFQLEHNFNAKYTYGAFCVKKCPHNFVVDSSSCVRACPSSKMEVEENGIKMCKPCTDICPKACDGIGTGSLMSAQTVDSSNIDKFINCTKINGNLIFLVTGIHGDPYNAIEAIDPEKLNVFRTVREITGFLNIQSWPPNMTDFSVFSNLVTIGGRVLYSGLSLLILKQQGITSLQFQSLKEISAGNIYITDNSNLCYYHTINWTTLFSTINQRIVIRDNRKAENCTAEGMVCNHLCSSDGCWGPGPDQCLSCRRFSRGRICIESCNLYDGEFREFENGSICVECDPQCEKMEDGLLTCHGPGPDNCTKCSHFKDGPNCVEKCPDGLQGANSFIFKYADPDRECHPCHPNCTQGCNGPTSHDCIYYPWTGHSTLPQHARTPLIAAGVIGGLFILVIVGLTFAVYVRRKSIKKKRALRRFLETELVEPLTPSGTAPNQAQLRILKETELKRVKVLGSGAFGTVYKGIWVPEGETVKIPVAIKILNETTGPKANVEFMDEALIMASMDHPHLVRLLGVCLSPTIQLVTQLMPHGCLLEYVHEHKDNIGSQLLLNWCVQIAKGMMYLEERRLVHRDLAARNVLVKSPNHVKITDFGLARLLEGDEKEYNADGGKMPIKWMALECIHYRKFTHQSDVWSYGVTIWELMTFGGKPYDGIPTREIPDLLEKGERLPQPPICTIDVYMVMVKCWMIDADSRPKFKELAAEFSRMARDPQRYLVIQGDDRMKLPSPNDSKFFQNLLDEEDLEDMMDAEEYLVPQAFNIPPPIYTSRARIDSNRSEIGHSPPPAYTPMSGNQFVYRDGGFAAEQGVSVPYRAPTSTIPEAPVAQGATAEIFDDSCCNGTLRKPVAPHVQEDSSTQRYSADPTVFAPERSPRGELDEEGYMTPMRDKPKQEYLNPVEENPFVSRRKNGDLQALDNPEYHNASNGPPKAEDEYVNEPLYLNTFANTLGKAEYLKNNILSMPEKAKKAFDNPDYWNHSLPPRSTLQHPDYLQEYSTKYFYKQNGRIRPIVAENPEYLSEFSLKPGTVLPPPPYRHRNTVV
# [9] = molecular target: Focal adhesion kinase 1 (Homo sapiens) (UniProt Q05397); settings: at 1 µM
# Chain of Focal adhesion kinase 1 (Homo sapiens) (Q05397 2-1052 limits assumed): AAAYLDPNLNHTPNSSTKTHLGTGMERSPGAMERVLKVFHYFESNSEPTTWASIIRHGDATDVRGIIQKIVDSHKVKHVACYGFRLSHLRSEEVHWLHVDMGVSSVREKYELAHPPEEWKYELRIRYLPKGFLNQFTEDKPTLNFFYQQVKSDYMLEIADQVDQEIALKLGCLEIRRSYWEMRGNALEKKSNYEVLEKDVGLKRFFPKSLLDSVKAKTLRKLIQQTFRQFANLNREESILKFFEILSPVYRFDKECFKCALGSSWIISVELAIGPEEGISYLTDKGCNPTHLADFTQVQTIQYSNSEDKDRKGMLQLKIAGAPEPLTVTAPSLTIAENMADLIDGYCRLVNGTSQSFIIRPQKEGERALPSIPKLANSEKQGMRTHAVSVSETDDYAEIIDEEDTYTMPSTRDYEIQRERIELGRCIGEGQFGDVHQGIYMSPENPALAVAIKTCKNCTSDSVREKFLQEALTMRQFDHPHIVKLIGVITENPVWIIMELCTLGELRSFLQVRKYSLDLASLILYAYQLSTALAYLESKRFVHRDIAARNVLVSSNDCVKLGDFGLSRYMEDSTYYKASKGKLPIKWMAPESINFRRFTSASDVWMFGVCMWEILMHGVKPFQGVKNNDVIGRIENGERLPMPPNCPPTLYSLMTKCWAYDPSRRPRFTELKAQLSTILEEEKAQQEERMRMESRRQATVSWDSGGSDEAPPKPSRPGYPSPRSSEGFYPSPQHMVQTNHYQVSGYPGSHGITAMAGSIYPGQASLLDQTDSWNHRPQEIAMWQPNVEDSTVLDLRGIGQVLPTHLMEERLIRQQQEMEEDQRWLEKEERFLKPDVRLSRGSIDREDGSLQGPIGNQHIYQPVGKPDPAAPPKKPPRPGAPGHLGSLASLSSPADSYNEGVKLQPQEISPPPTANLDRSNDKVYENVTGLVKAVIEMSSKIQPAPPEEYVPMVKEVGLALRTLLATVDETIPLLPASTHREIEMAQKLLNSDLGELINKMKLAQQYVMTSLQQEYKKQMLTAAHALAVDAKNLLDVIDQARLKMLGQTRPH
structure (smiles),measurement,setting,value
Nc1n[nH]c2nc3ccccc3nc12,residual activity,[1],98%
same,residual activity,[2],97%
same,residual activity,[3],99%
same,residual activity,[4],79%
same,residual activity,[5],91%
same,residual activity,[6],97%
same,residual activity,[7],77%
same,residual activity,[8],87%
same,residual activity,[9],97%
